Out of some 2,300 compounds screened, about 330 (14%) showed activity.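 The calls were made as follows: active = median modified Z-score above 1.96; inactive = 1.96 or below.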 A selection follows.
system: HepG2 Srxn1-GFP reporter cells (+30 nM CDDO-Me); assay: Srxn1-GFP intensity median modified Z-score relative to plate median; higher = stronger NRF2 / oxidative stress reporter activation, active = hit call of the paper; conditions: 10 µM; exposure time: 24h
How it was run: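 Values give the median, over replicates, of the modified Z-score of GFP intensity on each plate. HepG2 Srxn1-GFP BAC reporter cells were co-treated for 24 h with an NRF2 activator at 30 nM and compound at 10 μM (≤0.1% DMSO) in three replicate plates, then analysed per cell for cytoplasmic GFP on confocal images with at least 100 cells. Scaling used 1.4826 × median absolute deviation.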

Structure (SMILES)	Srxn1-GFP intensity median modified Z-score
CC(C)N1CCN(c2ccc(OC[C@H]3CO[C@](Cn4cncn4)(c4ccc(Cl)cc4Cl)O3)cc2)CC1 [euspeclibcmpd617]	1.6 (inactive)
CN1C/C(=C/c2cccs2)C(=O)/C(=C/c2cccs2)C1	1.25 (inactive)
CC(C)(CNC(=O)c1cccc(S(=O)(=O)N2CCNC(=O)C2)c1)N1CCOCC1	0.976 (inactive)
CO[C@H]1CC(O[C@@H]2/C(C)=C/C[C@@H]3C[C@@H](C[C@]4(C=C[C@H](C)[C@@H](C5CCCCC5)O4)O3)OC(=O)C3=CC(C)[C@@H](O)[C@H]4OC/C(=C\C=C\[C@@H]2C)[C@@]34O)O[C@@H](C)C1O[C@H]1C[C@H](OC)[C@@H](O)[C@H](C)O1 (some centres undefined) [euspeclibcmpd131]	8.87 (active)
CC(=O)OCC(=O)[C@@]1(O)CCC2C3CC=C4CC(=O)CC[C@]4(C)[C@@]3(F)[C@@H](O)C[C@@]21C (some centres undefined) [euspeclibcmpd127]	-0.373 (inactive)
CCOC(=O)c1ccc(O)cc1 [euspeclibcmpd974]	-0.257 (inactive)
Cc1c(C)c(O)c(C(=CCCCCC(=O)O)c2ccccc2)c(C)c1O [euspeclibcmpd470]	-0.366 (inactive)
C=CCCCCCCCCC(=O)O [euspeclibcmpd2049]	0.331 (inactive)
CC(C=C/C=C(C)/C=C/C1=C(C)CCCC1(C)C)=CC(=O)O [euspeclibcmpd2414]	3.46 (active)
CCN(CC)CCOc1ccc(/C(=C(\Cl)c2ccccc2)c2ccccc2)cc1 [euspeclibcmpd69]	-1.55 (inactive)
C=Cc1c(C=c2[nH]c(=Cc3[nH]c(C=c4[nH]c(O)c(C=C)c4=C)c(C)c3CCC(=O)O)c(CCC(=O)O)c2C)[nH]c(O)c1C [euspeclibcmpd1536]	0.744 (inactive)
CC1CN(c2c(F)c(N)c3c(=O)c(C(=O)O)cn(C4CC4)c3c2F)C[C@H](C)N1 (some centres undefined) [euspeclibcmpd471]	-0.142 (inactive)
NCCSSCCN [euspeclibcmpd2395]	-0.505 (inactive)
COc1cc(OC)c2c(=O)c(-c3ccccc3)c(C)oc2c1OC [euspeclibcmpd2303]	1.35 (inactive)
COC(=O)C1=C2C(=O)CC(C)C2C(O[C@@H]2O[C@H](CO)[C@@H](O)[C@H](O)[C@H]2O)OC1 (some centres undefined) [euspeclibcmpd2225]	-0.236 (inactive)
COc1ccc(O)cc1 [euspeclibcmpd4]	-0.253 (inactive)
O=C(CCc1ccc(O)cc1)c1c(O)cc(O)cc1O [euspeclibcmpd1518]	16.3 (active)
Oc1ccc(O)cc1 [euspeclibcmpd672]	0.74 (inactive)
O=c1c(Cc2c(O)oc3ccccc3c2=O)c(O)oc2ccccc12 [euspeclibcmpd328]	-0.0638 (inactive)
O=C(O)c1ccc[nH]c1=Nc1cccc(C(F)(F)F)c1 [euspeclibcmpd1074]	-0.299 (inactive)
O=C(OCc1ccccc1)c1ccccc1 [euspeclibcmpd510]	0.252 (inactive)
O=C(CCCl)NCCc1ccccc1 [euspeclibcmpd2364]	0.0303 (inactive)

Structure (SMILES)	Srxn1-GFP intensity median modified Z-score
N=c1[nH]c(=O)c2ncn(CCC(CO)CO)c2[nH]1 [euspeclibcmpd464]	0.273 (inactive)
CC12CCC3c4ccc(O)cc4CC(CCCCCCCCC[S+]([O-])CCCC(F)(F)C(F)(F)F)C3C1CCC2O (centres undefined) [euspeclibcmpd1981]	-0.582 (inactive)
NS(=O)(=O)c1ccc(C(=O)O)cc1 [euspeclibcmpd1180]	0.0784 (inactive)
COC(=O)C1OC(=O)C2OC23C1(C)CCC1C2(C)CCC(=O)C(C)(C)C2CC(OC(C)=O)C13C (centres undefined) [euspeclibcmpd1948]	-0.0565 (inactive)
Nc1ccc(S(=O)(=O)c2ccc(N)cc2)cc1 [euspeclibcmpd82]	0 (inactive)
C[C@@H]1O[C@@H](O[C@H]2[C@@H](Oc3cc(O)c4c(c3)O[C@H](c3ccc(O)cc3)CC4=O)O[C@H](CO)[C@@H](O)[C@@H]2O)[C@H](O)[C@H](O)[C@H]1O [euspeclibcmpd1504]	-0.249 (inactive)
CS(=O)(=O)c1ccc(N)cc1	0.342 (inactive)
CC(=O)O[C@H]1CCC2(C)C3=C(CCC2C1(C)C)[C@]1(C)CCC(C(C)CCC=C(C)C)[C@@]1(C)CC3 (some centres undefined) [euspeclibcmpd2332]	-0.0515 (inactive)
CNC(Cc1ccccc1)C(=O)O (centres undefined)	1.21 (inactive)
CC(=O)Nc1c(I)c(NC(C)=O)c(I)c(C(=O)O)c1I [euspeclibcmpd867]	-0.167 (inactive)
Cc1cn[nH]c1 [euspeclibcmpd2215]	-0.461 (inactive)
CC(C)N=c1nccc[nH]1 [euspeclibcmpd1194]	-0.779 (inactive)
CNCCCN1c2ccccc2Sc2ccccc21	2.13 (active)
COc1ccc2c(c1)c(CC(=O)Nc1nccs1)c(C)n2C(=O)c1ccc(Cl)cc1	1.66 (inactive)
N=C(N)N=C(N)NCCc1ccccc1 [euspeclibcmpd898]	4.79 (active)
Cc1cccc(N=c2cc[nH]cc2S(=O)(=O)NC(=O)NC(C)C)c1 [euspeclibcmpd2184]	0 (inactive)
O=S(=O)(O)c1cc(N=C=S)ccc1C=Cc1ccc(N=C=S)cc1S(=O)(=O)O [euspeclibcmpd1825]	-0.132 (inactive)
CCN(CCCc1ccccc1)CCCc1ccccc1 [euspeclibcmpd16]	0.166 (inactive)
O=C(O)c1cc(O)c(O)c(O)c1 [euspeclibcmpd1010]	-0.0488 (inactive)
Cc1cnc(C(=O)O)c[n+]1[O-] [euspeclibcmpd1196]	-0.419 (inactive)
CCCSc1ccc2[nH]c(=NC(=O)OC)[nH]c2c1 [euspeclibcmpd630]	3.71 (active)
CC(=O)O[C@@H]1CC2C(C)(C)C(=O)C3OC3[C@]2(C)C2CC[C@@]3(C)[C@H](c4ccoc4)OC(=O)C4OC43[C@@]21C (some centres undefined) [euspeclibcmpd1644]	5.41 (active)

Structure (SMILES)	Srxn1-GFP intensity median modified Z-score
CCOC(=O)C1=C(COCCN)N=C(C)C(C(=O)OC)C1c1ccccc1Cl (centres undefined) [euspeclibcmpd713]	22.6 (active)
NC(=O)C1CCCN1C(=O)C(Cc1c[nH]cn1)NC(O)c1ccc(O)[nH]1 (centres undefined) [euspeclibcmpd919]	0.145 (inactive)
O=C1CCC(N2C(=O)c3ccccc3C2=O)C(=O)N1 (centres undefined) [euspeclibcmpd588]	-0.192 (inactive)
COc1cc(-c2coc3cc(OC)c(OC)c(OC)c3c2=O)cc(OC)c1OC [euspeclibcmpd1402]	-0.364 (inactive)
NC(Cc1ccc(O)c(O)c1)C(=O)O (centres undefined) [euspeclibcmpd949]	-1.39 (inactive)
Cc1cc(O)c2c(c1)C(=O)c1cc(O)cc(O)c1C2=O [euspeclibcmpd1604]	0.573 (inactive)
COc1ccc(-c2coc3cc(OC)ccc3c2=O)cc1 [euspeclibcmpd2413]	-0.165 (inactive)
O=C(CCCN1CCN(c2ccccn2)CC1)c1ccc(F)cc1 [euspeclibcmpd1317]	0.00738 (inactive)
CC(C)CCCC(C)C1CCC2C3CC[C@H]4C[C@H](O)CC[C@]4(C)C3CC[C@]12C (some centres undefined) [euspeclibcmpd2260]	-0.325 (inactive)
C[C@]12C=CC(=O)CC1=CCC1C2C(=O)C[C@@]2(C)C1CC[C@]2(O)C(=O)CO (some centres undefined) [euspeclibcmpd243]	-0.188 (inactive)
Cc1cn[nH]c1 [euspeclibcmpd2196]	1.06 (inactive)
COc1cc(C=CC(=O)O)cc(OC)c1O [euspeclibcmpd1663]	-0.0893 (inactive)
C[C@]12C=CC(=O)CC1=CCC1C2[C@@H](O)C[C@@]2(C)C1CC[C@]2(O)C(=O)COP(=O)(O)O (some centres undefined) [euspeclibcmpd2287]	0.582 (inactive)
CNC(C)[C@@H]1CC[C@@H](N)[C@@H](OC2[C@@H](N)C[C@@H](N)[C@H](OC3OC[C@](C)(O)[C@H](NC)[C@H]3O)[C@H]2O)O1 (some centres undefined) [euspeclibcmpd820]	-0.00227 (inactive)
CC(C)=CCCC1(C)C=Cc2c(O)c3c(c(CC=C(C)C)c2O1)OC12C(CC4CC1C(C)(C)OC2(C=CC(C)C(=O)O)C4O)C3=O (centres undefined) [euspeclibcmpd1941]	50.9 (active)
O=C(N/N=C/c1ccc([N+](=O)[O-])o1)c1ccc(O)cc1 [euspeclibcmpd1226]	0.949 (inactive)
Nc1cc(-c2ccncc2)c[nH]c1=O [euspeclibcmpd524]	-0.435 (inactive)
COc1ccc(/C=C/C(=O)c2ccc(O)cc2O)cc1 [euspeclibcmpd1445]	1.77 (inactive)
CC1(C)O[C@@H]2[C@@H](CO[C@@]3(COS(N)(=O)=O)OC(C)(C)O[C@@H]23)O1 [euspeclibcmpd870]	0.206 (inactive)
CCCCC(=O)Oc1ccccc1C(=O)O [euspeclibcmpd1887]	14.5 (active)
